KCNK9 inh – inhibitors of human KCNK9 two-pore domain potassium channel. Q9NPC2. HEK293 KCNK9, FluxOR thallium flux fluorescence; hits give low values. B-score at 10 µM. 310,000 tested, 1.2% active;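 active = ratio B-score over 3 SD below the library mean, with starting fluorescence within 5 SD of its mean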;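 note: negative B-score means less thallium flux so channel inhibition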
Target sequence (Q9NPC2 whole entry, looked up, the tested form may be a part): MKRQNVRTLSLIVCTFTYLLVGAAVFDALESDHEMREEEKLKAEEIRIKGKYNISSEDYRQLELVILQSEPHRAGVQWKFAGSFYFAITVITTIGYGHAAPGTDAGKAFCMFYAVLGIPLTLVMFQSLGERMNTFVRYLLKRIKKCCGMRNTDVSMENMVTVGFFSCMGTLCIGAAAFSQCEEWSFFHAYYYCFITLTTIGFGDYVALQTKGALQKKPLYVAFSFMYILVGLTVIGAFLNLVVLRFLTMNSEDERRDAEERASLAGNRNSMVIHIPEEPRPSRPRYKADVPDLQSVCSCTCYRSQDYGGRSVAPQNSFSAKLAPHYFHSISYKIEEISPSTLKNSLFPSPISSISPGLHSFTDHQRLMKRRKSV
KCNK3 block – human KCNK3 channel inhibition, primary screen; AID 602410; B-score at 10 µM; 340,000 tested, 0.84% active; O14649; CHO-KCNK3 thallium flux, FluxOR fluorescence; hits give low values;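 active = B-score under library mean minus 4 SD, starting fluorescence ratio at most library mean plus 5 SD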;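 note: more negative B-score means stronger inhibition of thallium flux through KCNK3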
TMEM16A act – activates or potentiates the mouse TMEM16A chloride channel | HEK293 TMEM16A/YFP-H148Q/I152L, iodide quench fluorescence; hits give low values | Q8BHY3 | 340,000 tested, 0.3% active | B-score at 10 µM;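 active = fluorescence-ratio B-score plate-corrected deviation score at least 3 library SD below zero, with starting fluorescence score within 5 deviations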;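 note: channel opened by trigger with iodide after compound preincubation; score built on the fluorescence ratio of max minus min over baseline; more negative score means more quench and so TMEM16A activation or potentiation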
ANO1 block – blocks the mouse calcium-activated chloride channel TMEM16A | AID 588511 | Q8BHY3 | 310,000 tested, 1.2% active | HEK293 TMEM16A/YFP iodide influx fluorescence, ionomycin | normalized B-score (activity score, 25-100; higher = stronger inhibition) at 10 µM;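 active = ratio plate-corrected score three or more library SD toward inhibition, starting fluorescence score within five deviations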;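 note: score derived from kinetic fluorescence span divided by baseline fluorescence per well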
Kir21 inh – blocks the mouse Kir2.1 inward-rectifier potassium channel | P35561 | HEK293-Kir2.1, FluxOR thallium flux fluorescence; hits give low values | B-score at 10 µM | 310,000 tested, 0.85% active | AID 1672;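 active = fluorescence ratio B-score at or below minus 3 SD of library scores, with starting-brightness B-score within 2 SD, cut at about -4.2 in these data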;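 note: channel flux triggered by added potassium and thallium sulfate stimulus; B-score of peak minus minimum fluorescence over baseline after thallium stimulus; more negative B-score means stronger Kir2.1 block with less thallium influx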
KCNK9 block conf – confirmation of human KCNK9 potassium channel inhibitors | shares compounds with KCNK9 inh | HEK293 KCNK9 cells, FluxOR thallium flux fluorescence | inhibition, % at 10 µM | 4,900 tested, 43% active;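 active = thallium signal inhibited by more than 5 SD of the compound-free buffer control wells, on both duplicate plates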
Kir21 sel – mouse Kir2.1 off-target activity of KCNK9 modulators; 4,900 tested, 4% active; AID 492993; Kir2.1 cells, FluxOR thallium flux fluorescence; shares compounds with KCNK9 inh; inhibition, % at 10 µM;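 active = thallium signal drop more than 5 SD beyond the mean of the no-compound control wells, seen in both duplicate plates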;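 note: signal is fluorescence rise after thallium addition divided by baseline fluorescence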
KCNK9 uninduced – non-induced cell nonspecific activity of KCNK9 modulators | shares compounds with KCNK9 inh | non-induced KCNK9-HEK293, FluxOR thallium flux | inhibition, % at 10 µM | 4,900 tested, 40% active | AID 492997;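 active = thallium signal drop beyond 5 SD of the untreated control mean, on both duplicate plates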
Hits are given with their value; . = inactive; / = no result shown. Most compounds without a hit are left out; they make up all but 3.5% or so of the library.

SMILES	KCNK9 inh	KCNK3 block	TMEM16A act	ANO1 block	Kir21 inh	KCNK9 block conf	Kir21 sel	KCNK9 uninduced
CCOc1ccccc1Oc1cn[nH]c1-c1ccc(O)cc1O	-10	.	.	.	.	32%	.	.
COc1ccc(CNC(=S)NC(C)CCc2ccccc2)cc1 (configuration not stated)	.	.	.	.	.	/	/	/
Cc1nc(N(C)Cc2ccccc2)c2nnn(Cc3ccccc3)c2n1	.	.	.	.	.	.	.	.
CC(C)Cn1c(/C=N/Nc2nc3ccccc3[nH]2)nc2ccccc21	.	.	.	/	.	27.0%	.	.
O=S(=O)(Nc1nc2ccccc2nc1Cl)c1ccc(F)cc1	.	.	.	.	.	/	/	/
C[C@H](CO)N1C[C@H](C)[C@@H](CN(C)Cc2ccc3c(c2)OCO3)Oc2ccc(NS(C)(=O)=O)cc2C1=O	/	.	.	/	/	/	/	/
COc1ccccc1NC(=O)Nc1cccnc1	.	.	.	.	.	/	/	/
CCOC(=O)c1sc(NC(=S)NC(=O)c2ccccc2Cl)c(C(=O)OCC)c1C	-9.1	.	.	.	.	.	.	.
COc1ccccc1OCC(=O)NCCNC(=O)COc1ccccc1OC	.	.	.	.	.	/	/	/
COc1cc2[nH]c(=O)n(CCC(=O)NCCCN3CCN(c4ccccc4F)CC3)c(=O)c2cc1OC	.	.	.	.	.	/	/	/
O=C(O)CC1CCC1CC(=O)O (configuration not stated)	/	.	.	/	/	/	/	/
N#Cc1ccc(N=c2ssnc2Cl)cc1	.	.	.	.	.	/	/	/
C/C(=N\NC(=O)c1nn(C)c(C)c1Br)c1ccc(NC(=O)c2ccccc2F)cc1	-12	.	.	.	.	64%	.	26%
CCS(=O)(=O)N1CCN(c2ccc([N+](=O)[O-])c(NC(C)c3ccccc3)c2)CC1 (configuration not stated)	.	.	.	.	.	/	/	/
O=S(=O)(Nc1nc2ccccc2nc1Nc1cccc(S(=O)(=O)N2CCCCC2)c1)c1ccccc1	.	.	.	100	.	.	.	25%
O=C(NCC1(c2ccccc2)CCCC1)C(=O)NCC1(c2ccccc2)CCCC1	.	.	.	/	.	/	/	/
C[C@H](NC(=O)c1nc[nH]c1C(=O)NCC(=O)OCc1ccccc1)C(=O)OC(C)(C)C	.	.	.	.	.	/	/	/
COc1ccccc1CCNC(=O)c1cc(COc2cccc(C(F)(F)F)c2)on1	.	.	.	.	.	.	.	.
c1ccc2c(c1)Sc1ccccc1-n1cnnc1-2	.	.	.	.	.	/	/	/
Cc1cc(O)c(NC(=O)c2cc([N+](=O)[O-])ccc2Cl)cc1C	-14	.	.	.	.	62%	.	.
COc1ccc(CC2(C)OC(c3ccccc3)=NN2C(C)=O)cc1 (configuration not stated)	.	.	.	.	-6.34	.	.	.
COc1ccc(C(=O)C2CCCN(C(=O)/C=C/c3ccccn3)C2)c(C)c1 (configuration not stated)	.	.	.	.	.	.	.	.
CCOc1ccc(NS(=O)(=O)c2c(C(=O)N3CCCCCC3)c(C)n(C)c2C)cc1	.	.	.	.	.	/	/	/
O=C(COc1ccccc1)Nc1ccncc1	.	.	.	.	.	/	/	/
CCn1cc(/C=N/N=C2\CCC3C4CCc5cc(O)ccc5C4CC[C@]23C)c(C)n1 (some centres not stated)	.	.	.	.	.	.	.	.
SMILES	KCNK9 inh	KCNK3 block	TMEM16A act	ANO1 block	Kir21 inh	KCNK9 block conf	Kir21 sel	KCNK9 uninduced
Cc1c(C)n2c(SCC(=O)N3CCCCC3)nnc2[nH]c1=O	.	.	.	.	.	/	/	/
N#C/C(=C\c1ccccc1)C(=O)NNS(=O)(=O)c1ccc(Br)cc1	/	.	.	/	/	/	/	/
NC(=O)CC(NC(=O)c1ccc(Br)cc1)c1ccc(NC2CCCCCCC2)c([N+](=O)[O-])c1 (configuration not stated)	-11	.	.	.	.	.	.	33%
CCN(C(=O)CSc1nc2ccccc2n1C)C1CCS(=O)(=O)C1 (configuration not stated)	/	.	.	/	/	/	/	/
CCN(CC)S(=O)(=O)c1cccc(NC(=O)CCSc2ccc(Cl)cc2)c1	.	.	.	.	.	.	.	.
OCCC1CN(Cc2cccc(-n3cccn3)c2)CCN1Cc1ccccc1 (configuration not stated)	.	.	.	.	.	/	/	/
CCOC(=O)c1cnc2c(C)c(C)ccc2c1NCCN1CCOCC1	.	.	.	/	.	/	/	/
O=c1c(C/C=C/c2ccccc2)c(O)ccn1CCc1c[nH]c2ccccc12	.	.	.	.	.	.	.	.
Cc1ccc(C2Nc3ccccc3-c3nc4ccccc4n32)o1 (configuration not stated)	.	.	.	.	.	/	/	/
Cc1cc2ccc(C)c(C)c2nc1SCC(=O)c1cccs1	.	.	.	.	.	/	/	/
Cc1ccccc1C(=O)c1cccn1CC(=O)N1CCCCC1	.	.	.	.	.	/	/	/
CCN(CC)C(=O)N1c2ccccc2C=Cc2ccccc21	-8.2	.	.	.	.	42%	.	30%
O=C(CCSCc1ccccc1F)NCc1cccs1	.	.	.	.	.	/	/	/
CC1CCCCC1NC(=S)Nc1ccc(SC(F)F)cc1 (configuration not stated)	.	.	.	.	.	/	/	/
CC(C)(C)n1nnnc1C(c1ccncc1)N(Cc1ccccc1)Cc1ccco1 (configuration not stated)	.	.	.	.	.	/	/	/
COc1ccc(-c2cc(-c3ccccc3)nc(N)n2)c(O)c1	/	.	.	/	/	/	/	/
O=[N+]([O-])c1ccc(Cl)c(/C=N/n2c(COc3ccccc3)n[nH]c2=S)c1	.	.	.	.	.	/	/	/
CCC(c1nnnn1CCOC)N1CCN(C(=O)c2ccco2)CC1 (configuration not stated)	.	.	.	.	.	/	/	/
Oc1ccc(N2CCN(c3nc(-c4cccs4)nc4ccccc34)CC2)cc1	-8.4	.	.	.	.	.	.	.
O=C1CCC(=O)N1CCC(c1ccc(F)cc1)c1ccco1 (configuration not stated)	.	.	.	.	.	/	/	/
